# According to the supplement of paper PMC11732987, “Enantioselective OTUD7B fragment discovery through chemoproteomics screening and high-throughput optimisation” (Communications Chemistry, 2025):
# Values without a mark were called inactive.
# Columns and labels:
# Experiment in all cases: log2 ratio of Biotin-Ahx-Ub-VS probe labelling (fragment/DMSO); higher = less target engagement (more negative = stronger competition), active = hit call of the paper (q ≤ 0.05, log2 ratio ≤ -1)
# Details in all cases: compound concentration: 200 uM; treatment time: 3 h
# USP19 = biological target: T1, USP19 (UniProt O94966)
# T1 sequence (whole entry): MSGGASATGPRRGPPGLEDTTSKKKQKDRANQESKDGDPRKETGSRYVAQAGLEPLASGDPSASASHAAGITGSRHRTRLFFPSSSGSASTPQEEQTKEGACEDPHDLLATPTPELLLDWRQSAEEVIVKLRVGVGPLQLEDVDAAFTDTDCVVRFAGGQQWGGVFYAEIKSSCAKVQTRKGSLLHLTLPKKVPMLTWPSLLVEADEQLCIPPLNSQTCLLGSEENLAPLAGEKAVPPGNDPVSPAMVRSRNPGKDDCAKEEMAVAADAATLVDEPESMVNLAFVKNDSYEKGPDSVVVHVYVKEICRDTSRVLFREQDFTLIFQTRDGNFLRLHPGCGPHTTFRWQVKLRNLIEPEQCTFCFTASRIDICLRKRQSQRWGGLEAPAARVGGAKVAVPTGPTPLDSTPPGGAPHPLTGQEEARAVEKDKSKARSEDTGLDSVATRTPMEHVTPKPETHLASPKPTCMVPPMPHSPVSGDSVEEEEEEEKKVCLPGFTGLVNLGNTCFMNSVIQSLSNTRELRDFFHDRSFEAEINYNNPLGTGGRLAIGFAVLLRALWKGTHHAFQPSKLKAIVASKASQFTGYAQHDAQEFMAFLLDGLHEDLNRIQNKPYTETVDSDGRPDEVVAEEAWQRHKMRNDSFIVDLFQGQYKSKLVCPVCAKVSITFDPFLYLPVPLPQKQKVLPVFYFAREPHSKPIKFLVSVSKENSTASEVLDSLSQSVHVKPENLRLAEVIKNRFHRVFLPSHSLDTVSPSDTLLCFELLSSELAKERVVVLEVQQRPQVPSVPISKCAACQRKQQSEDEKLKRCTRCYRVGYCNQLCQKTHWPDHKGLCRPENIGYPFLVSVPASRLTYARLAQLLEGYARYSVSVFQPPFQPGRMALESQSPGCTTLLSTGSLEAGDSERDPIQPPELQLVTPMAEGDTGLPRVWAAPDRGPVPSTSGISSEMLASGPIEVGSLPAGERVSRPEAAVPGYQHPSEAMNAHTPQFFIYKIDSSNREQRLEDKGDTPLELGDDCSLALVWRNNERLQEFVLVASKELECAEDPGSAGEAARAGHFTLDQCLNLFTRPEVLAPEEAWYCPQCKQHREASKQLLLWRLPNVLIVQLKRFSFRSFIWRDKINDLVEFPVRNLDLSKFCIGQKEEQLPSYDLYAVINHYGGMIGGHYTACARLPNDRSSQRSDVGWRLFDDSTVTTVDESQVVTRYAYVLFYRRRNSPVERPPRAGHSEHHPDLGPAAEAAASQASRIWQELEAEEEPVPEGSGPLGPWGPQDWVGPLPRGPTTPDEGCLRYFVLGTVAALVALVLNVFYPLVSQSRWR
# How it was run: (§1)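 The table lists average log2 ratios of fragment over vehicle, from an unpaired t-test on global-median-normalised Spectronaut label-free quantities. Proteins with ≥2 unique peptides were used. Samples were HEK293T lysate (495 µg) treated in triplicate with fragment at 200 µM or vehicle for 3 h, then with Biotin-Ahx-Ub-VS (0.5 µM final) for 1 h, with labelled DUBs NeutrAvidin-enriched and run by diaPASEF LC-MS/MS.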
# USP22 = biological target: T2, USP22 (UniProt Q9UPT9)
# T2 sequence (whole entry): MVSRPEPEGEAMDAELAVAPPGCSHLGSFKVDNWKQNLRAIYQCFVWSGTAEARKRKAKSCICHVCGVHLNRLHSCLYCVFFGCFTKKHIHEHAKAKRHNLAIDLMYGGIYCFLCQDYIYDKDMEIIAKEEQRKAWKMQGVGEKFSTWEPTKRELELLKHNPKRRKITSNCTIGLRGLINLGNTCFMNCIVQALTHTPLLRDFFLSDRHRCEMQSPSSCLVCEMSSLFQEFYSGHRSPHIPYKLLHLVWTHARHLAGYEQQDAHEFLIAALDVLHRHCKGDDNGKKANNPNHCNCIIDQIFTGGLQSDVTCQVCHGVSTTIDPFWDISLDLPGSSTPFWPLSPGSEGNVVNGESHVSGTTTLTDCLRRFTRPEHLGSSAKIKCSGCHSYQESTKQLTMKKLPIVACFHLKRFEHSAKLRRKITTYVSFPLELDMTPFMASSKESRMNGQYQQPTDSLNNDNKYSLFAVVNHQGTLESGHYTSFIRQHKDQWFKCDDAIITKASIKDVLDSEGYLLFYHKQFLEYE
# How it was run: as §1
# USP24 = USP24 (UniProt Q9UPU5)
# How it was run: as §1
# USP25 = biological target: T3, USP25 (UniProt Q9UHP3)
# T3 sequence (whole entry): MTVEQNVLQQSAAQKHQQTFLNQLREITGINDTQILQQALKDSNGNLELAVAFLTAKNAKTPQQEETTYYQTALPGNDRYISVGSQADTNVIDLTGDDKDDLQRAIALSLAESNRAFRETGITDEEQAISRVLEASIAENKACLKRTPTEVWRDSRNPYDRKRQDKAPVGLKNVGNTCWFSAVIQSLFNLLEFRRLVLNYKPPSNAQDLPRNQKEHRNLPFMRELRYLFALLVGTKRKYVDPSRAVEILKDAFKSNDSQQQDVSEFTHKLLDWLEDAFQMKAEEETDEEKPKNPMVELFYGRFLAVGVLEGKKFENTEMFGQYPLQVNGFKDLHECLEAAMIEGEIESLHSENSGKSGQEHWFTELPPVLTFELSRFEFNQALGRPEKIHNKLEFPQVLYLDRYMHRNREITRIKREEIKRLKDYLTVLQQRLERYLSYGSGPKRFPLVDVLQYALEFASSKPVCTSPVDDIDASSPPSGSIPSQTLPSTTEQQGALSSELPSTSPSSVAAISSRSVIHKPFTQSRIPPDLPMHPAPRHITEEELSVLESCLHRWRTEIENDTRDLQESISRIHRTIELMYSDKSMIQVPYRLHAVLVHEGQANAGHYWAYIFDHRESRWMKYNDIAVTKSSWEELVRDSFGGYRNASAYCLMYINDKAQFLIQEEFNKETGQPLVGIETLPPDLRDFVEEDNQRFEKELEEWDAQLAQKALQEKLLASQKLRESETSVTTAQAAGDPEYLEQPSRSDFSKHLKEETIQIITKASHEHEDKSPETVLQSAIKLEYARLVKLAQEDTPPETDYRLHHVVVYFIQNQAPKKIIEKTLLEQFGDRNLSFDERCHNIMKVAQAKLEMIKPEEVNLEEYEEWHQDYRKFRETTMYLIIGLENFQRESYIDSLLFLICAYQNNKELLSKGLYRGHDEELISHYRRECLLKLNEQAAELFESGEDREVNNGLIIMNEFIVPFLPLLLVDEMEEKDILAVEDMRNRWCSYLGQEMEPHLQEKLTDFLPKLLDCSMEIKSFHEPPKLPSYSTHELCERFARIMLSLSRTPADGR
# How it was run: as §1
# USP28 = biological target: T4, USP28 (UniProt Q96RU2)
# T4 sequence (whole entry): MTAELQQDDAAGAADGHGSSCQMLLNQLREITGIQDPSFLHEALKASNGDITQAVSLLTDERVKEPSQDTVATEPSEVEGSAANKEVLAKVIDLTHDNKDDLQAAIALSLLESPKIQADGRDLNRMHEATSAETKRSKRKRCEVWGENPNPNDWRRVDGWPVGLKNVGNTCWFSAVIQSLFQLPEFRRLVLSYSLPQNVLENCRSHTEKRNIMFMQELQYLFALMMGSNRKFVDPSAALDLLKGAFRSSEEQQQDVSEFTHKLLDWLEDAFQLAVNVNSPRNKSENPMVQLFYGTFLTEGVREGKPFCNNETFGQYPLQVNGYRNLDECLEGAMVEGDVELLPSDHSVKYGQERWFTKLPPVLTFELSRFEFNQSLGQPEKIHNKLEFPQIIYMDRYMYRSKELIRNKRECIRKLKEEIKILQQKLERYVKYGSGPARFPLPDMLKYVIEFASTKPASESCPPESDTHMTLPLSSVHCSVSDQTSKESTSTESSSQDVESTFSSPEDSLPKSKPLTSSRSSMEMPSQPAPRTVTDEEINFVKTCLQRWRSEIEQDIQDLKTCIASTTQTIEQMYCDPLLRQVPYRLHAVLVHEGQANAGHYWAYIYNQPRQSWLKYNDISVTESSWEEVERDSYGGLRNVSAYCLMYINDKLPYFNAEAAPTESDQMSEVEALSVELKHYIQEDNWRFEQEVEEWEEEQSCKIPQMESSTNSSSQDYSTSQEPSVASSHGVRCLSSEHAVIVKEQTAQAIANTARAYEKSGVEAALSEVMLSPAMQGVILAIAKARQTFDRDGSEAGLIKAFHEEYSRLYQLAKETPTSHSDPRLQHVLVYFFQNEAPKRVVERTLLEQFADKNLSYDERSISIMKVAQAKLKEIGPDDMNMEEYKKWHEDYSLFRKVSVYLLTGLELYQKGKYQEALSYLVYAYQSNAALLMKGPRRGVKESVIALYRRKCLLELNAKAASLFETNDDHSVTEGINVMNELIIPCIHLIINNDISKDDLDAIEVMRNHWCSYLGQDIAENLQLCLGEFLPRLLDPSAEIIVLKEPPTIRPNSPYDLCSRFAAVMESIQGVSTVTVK
# How it was run: as §1
# USP24, sequence (Q9UPU5 whole entry): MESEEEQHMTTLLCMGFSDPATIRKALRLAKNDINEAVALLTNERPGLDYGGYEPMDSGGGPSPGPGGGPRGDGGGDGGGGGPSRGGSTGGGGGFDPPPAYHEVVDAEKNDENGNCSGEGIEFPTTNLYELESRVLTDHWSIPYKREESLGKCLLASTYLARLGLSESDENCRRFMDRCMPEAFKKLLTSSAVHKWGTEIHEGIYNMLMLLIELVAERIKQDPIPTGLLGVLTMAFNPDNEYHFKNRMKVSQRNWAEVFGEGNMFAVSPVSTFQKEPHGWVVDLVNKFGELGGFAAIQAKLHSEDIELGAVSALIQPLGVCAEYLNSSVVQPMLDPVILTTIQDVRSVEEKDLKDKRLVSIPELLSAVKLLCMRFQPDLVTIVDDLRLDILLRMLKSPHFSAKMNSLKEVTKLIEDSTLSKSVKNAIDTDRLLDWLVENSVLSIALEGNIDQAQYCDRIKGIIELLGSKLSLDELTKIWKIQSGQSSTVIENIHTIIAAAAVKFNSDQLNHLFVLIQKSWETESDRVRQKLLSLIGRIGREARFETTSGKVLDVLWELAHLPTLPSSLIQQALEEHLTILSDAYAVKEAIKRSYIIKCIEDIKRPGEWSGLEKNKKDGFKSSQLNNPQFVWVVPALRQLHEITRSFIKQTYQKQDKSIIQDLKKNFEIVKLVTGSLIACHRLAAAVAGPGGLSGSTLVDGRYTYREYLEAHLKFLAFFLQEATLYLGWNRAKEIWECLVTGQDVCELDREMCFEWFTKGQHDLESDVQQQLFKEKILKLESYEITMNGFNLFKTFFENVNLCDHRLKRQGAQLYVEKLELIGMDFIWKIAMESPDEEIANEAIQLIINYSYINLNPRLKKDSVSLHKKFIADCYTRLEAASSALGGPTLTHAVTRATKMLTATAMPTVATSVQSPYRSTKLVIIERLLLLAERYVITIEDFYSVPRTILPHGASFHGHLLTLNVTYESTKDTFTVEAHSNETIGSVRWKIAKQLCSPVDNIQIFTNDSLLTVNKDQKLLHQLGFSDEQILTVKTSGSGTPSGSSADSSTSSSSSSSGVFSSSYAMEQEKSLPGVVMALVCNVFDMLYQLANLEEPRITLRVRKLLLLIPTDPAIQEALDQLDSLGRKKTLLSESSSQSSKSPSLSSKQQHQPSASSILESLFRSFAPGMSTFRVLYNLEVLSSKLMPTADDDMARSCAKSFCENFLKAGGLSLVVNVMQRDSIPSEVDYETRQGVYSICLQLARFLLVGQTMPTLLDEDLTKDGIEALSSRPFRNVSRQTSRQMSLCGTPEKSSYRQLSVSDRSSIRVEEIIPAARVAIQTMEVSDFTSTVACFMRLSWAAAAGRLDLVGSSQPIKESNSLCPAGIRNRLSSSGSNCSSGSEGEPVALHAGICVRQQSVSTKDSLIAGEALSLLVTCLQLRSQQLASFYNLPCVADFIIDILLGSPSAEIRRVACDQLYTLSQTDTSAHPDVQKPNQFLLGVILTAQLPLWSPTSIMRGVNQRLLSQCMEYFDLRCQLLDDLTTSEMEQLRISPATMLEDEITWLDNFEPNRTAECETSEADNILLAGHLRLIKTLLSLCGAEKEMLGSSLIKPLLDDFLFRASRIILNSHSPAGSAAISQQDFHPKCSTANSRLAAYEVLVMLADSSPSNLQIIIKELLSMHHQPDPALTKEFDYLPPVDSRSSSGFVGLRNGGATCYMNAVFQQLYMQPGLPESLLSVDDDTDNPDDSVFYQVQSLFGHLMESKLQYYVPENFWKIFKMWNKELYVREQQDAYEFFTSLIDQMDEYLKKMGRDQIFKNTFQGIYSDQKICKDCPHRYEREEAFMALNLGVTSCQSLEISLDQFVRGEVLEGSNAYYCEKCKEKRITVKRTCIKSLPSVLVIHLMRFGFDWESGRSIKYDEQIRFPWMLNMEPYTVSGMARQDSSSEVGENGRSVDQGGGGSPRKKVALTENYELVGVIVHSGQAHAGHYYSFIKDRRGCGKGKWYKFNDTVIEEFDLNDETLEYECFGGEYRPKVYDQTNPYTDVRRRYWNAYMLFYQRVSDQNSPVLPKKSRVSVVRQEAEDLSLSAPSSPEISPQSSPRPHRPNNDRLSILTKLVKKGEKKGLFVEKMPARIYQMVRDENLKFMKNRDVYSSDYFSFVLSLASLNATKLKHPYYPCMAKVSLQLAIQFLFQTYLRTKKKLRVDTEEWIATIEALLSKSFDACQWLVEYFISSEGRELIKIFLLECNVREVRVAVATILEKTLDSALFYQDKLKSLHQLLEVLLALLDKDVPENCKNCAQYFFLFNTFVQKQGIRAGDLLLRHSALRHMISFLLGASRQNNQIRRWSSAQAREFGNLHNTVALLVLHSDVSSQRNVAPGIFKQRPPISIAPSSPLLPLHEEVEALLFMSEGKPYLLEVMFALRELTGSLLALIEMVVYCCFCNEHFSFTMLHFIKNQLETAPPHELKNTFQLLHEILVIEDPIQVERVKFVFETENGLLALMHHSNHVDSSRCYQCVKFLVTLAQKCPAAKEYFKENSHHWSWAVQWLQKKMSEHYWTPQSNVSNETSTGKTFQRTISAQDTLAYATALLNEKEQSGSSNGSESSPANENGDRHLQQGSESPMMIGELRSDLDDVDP
structure (smiles),measurement,setting,value
O=C(CCl)Nc1cccc(C(=O)N2CCSCC2)c1,log2 ratio of Biotin-Ahx-Ub-VS probe labelling,USP19,-0.239
same,log2 ratio of Biotin-Ahx-Ub-VS probe labelling,USP22,-0.0474
same,log2 ratio of Biotin-Ahx-Ub-VS probe labelling,USP24,-0.522
same,log2 ratio of Biotin-Ahx-Ub-VS probe labelling,USP25,-1.17 (active)
same,log2 ratio of Biotin-Ahx-Ub-VS probe labelling,USP28,-0.818
